This is a sample that favours compounds with a hit; in the whole collection about 2.8% have one here.
PolyA inh: polyadenylation inhibitors in yeast reporter cells, primary screen, luminescence, S. cerevisiae. S. cerevisiae SKY197-pL101 polyadenylation reporter, beta-gal luminescence; efflux-impaired pdr1/pdr3 knockout yeast; score 100 = 6 SD above DMSO. activity score, % at 12 µM. 300,000 tested, 0.02% active. AID 1875, 2009;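 active = lowest replicate activity score at least 50, where 100 means six control SD above control mean; inconclusive = lowest score under 50 but half or more replicates reach 50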;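 also: yeast exposed to compound for 9 h at 30 °C; higher score means more reporter readthrough which indicates perturbed polyadenylation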
AHR activator: AHR activators, primary screen, cell-based, luminescence, luciferase reporter, human; AHR-responsive luciferase reporter cells; activation, % at 5 µM; 320,000 tested, 2.5% active; AID 2796, 2010; in the data active = activation above about 47%
Target sequence (P35869 whole entry, looked up): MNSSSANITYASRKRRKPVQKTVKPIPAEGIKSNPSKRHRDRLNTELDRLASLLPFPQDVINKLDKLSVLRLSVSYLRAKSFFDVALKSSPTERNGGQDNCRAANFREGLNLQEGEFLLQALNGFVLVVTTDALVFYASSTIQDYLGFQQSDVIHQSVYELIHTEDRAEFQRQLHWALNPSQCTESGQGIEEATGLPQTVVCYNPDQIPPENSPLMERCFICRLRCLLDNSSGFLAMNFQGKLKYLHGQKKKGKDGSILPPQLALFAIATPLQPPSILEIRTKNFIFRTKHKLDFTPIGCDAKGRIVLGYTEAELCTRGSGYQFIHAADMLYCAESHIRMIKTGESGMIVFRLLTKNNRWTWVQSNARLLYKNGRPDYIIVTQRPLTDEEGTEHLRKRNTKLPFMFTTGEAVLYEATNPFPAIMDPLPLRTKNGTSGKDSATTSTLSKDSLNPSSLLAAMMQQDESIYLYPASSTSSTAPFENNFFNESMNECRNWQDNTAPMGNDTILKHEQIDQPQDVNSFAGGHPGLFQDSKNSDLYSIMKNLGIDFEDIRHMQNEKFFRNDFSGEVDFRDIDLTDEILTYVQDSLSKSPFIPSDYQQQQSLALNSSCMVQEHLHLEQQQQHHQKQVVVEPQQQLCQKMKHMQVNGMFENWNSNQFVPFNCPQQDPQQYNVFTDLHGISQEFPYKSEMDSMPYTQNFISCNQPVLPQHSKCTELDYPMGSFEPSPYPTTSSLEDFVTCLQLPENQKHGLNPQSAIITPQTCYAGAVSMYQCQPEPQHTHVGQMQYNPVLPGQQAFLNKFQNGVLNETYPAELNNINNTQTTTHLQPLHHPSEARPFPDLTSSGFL
HIF activator: HIF pathway transcriptional activators, primary screen, cell-based, U2OS HRE-luciferase, luminescence; U2OS HRE-luciferase reporter; normalized: DMSO 0%, desferrioxamine 100%; activation, % at 7.5 µM (by protocol); AID 1910, 2009; 300,000 tested, 0.32% active;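 active = mean activation of at least 10% of the iron chelator positive control signal, with at least half of replicates also reaching 10%; inconclusive = mean and replicate majority disagree about reaching 10%; inactive = mean and most replicates under 10%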
Platelet DG rel: inhibitors of platelet dense granule secretion, primary screen, cell-based, MLPCN, human platelets. inhibition, %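 (compounds screened at 7.5 µM in platelet-rich plasma)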. 300,000 tested, 0.22% active. AID 1663, 2009. human platelet-rich plasma, SFLLRN dense granule ATP release, luminescence;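 active = mean replicate score, as percent of positive control, at or above 50; inconclusive = mean below 50 but at least one replicate at or above 50; inactive = mean and every replicate below 50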
pCIP destab: p/CIP-EGFP fusion destabilizers, primary screen, fluorescence, F442A cells. Q05BA5. 16 h. decrease of EGFP signal, % at 10 µM. 290,000 tested, 0.01% active. AID 1984, 2009;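 active = EGFP signal decrease of at least 30% at 10 µM or well 3 SD below plate mean, unless failing retest; inactive = the rest, including hits failing retest or dose response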
A number is an active result.

Screening Cc1c(C(=O)Nc2ccccn2)oc2c(Cl)cccc12 returned PolyA inh inactive, AHR activator 74, HIF activator inactive and Platelet DG rel inactive.
Screening COC(=O)c1cc(COc2ccc3c4c(c(=O)oc3c2)CCC4)c(C)o1 returned PolyA inh inactive, AHR activator inactive, HIF activator inactive, Platelet DG rel inactive and pCIP destab inactive.
For Cc1cccc2c1nc(-c1ccccc1)n1cnnc21 the results were PolyA inh inactive, AHR activator inactive, HIF activator inactive, Platelet DG rel inactive and pCIP destab inactive.
Screening CCCCOc1ccc(C(=O)NCC(=O)OC2CCOC2=O)cc1 (centres undefined) returned PolyA inh inactive, AHR activator inactive, HIF activator 305, Platelet DG rel inactive and pCIP destab inactive.
`COc1ccc(CCNc2nc3ccccc3n3nnnc23)cc1OC` gave PolyA inh inactive, AHR activator 54, HIF activator inactive, Platelet DG rel inactive and pCIP destab inactive.
`COc1ccc(CNC(=O)Cn2ncn3c(cc4ccccc43)c2=O)cc1` gave PolyA inh inactive, AHR activator inactive, HIF activator inactive, Platelet DG rel inactive and pCIP destab inactive.
COc1ccc2c(OC)cc(-c3ccccc3)nc2c1 was read as PolyA inh inactive, AHR activator 70, HIF activator inactive, Platelet DG rel inactive and pCIP destab inactive.
Screening O=C(Nc1ccc(C(=O)O)cc1)/C(=C\c1ccc([N+](=O)[O-])cc1)NC(=O)c1ccc(Br)cc1 returned PolyA inh inactive, AHR activator inactive, HIF activator inactive, Platelet DG rel inactive and pCIP destab inactive.
For Cc1ccc(SCC(=O)Nc2ccc(N3CCOCC3)cc2)cc1C the results were AHR activator inactive.
For COc1cccc(C(=O)NCC(=O)N2CCC3(CC2)NCCc2[nH]cnc23)c1OC the results were PolyA inh inactive, AHR activator inactive, HIF activator inactive, Platelet DG rel inactive and pCIP destab inactive.
Screening Cc1ccccc1/C=C/c1nc2ccccc2c(=O)[nH]1 returned PolyA inh inactive, AHR activator 70, HIF activator inactive, Platelet DG rel inactive and pCIP destab inactive.
Screening Cc1c(/C=N\NC(=O)c2c[nH]c3ccccc23)cnn1C returned PolyA inh inactive, AHR activator 76, HIF activator inactive, Platelet DG rel inactive and pCIP destab inactive.
For CCc1ccc(-n2nc3cc(C)c(N)cc3n2)cc1 the results were PolyA inh inactive, AHR activator inactive, HIF activator inactive, Platelet DG rel inactive and pCIP destab inactive.
CC1(OC(=O)c2cccs2)C(=O)C=C2C=C(C3CC3)OC=C2C1=O (centres undefined) was read as PolyA inh inactive, AHR activator inactive, HIF activator 112 and Platelet DG rel inactive.
Screening CC(=O)Nc1ccc(Nc2nc(-c3sc(C)nc3C)cs2)cc1 returned PolyA inh inactive, AHR activator inactive, HIF activator inactive, Platelet DG rel inactive and pCIP destab inactive.
For O=C(C[n+]1cccc(CO)c1)Nc1nc2ccccc2s1 the results were PolyA inh inactive, AHR activator inactive, HIF activator inactive, Platelet DG rel inactive and pCIP destab inactive.
Cc1cc(NC(=O)c2cc(-c3ccc(OC(C)C)cc3)nc3ccccc23)no1 was read as PolyA inh inactive, AHR activator inactive, HIF activator inactive, Platelet DG rel inactive and pCIP destab inactive.
Screening Cc1c(C(=O)N/N=C/c2c(O)ccc3ccccc23)nnn1-c1nonc1N returned PolyA inh inactive, AHR activator inactive, HIF activator inactive, Platelet DG rel inactive and pCIP destab inactive.
`COCn1c(-c2ccc(OC)cc2)nc2ccccc21` gave PolyA inh inactive, AHR activator 55.3, HIF activator inactive, Platelet DG rel inactive and pCIP destab inactive.
For CC(C)c1ccc(N=C2N=C(N)c3ccccc32)cc1 the results were PolyA inh inactive, AHR activator 47.8, HIF activator inactive, Platelet DG rel inactive and pCIP destab inactive.
Screening O=C(/C=C/c1ccco1)NC(=S)Nc1ccc(O)c(-c2nc3ccccc3s2)c1 returned PolyA inh inactive, AHR activator 80, HIF activator inactive, Platelet DG rel inactive and pCIP destab inactive.
`O=C(NC(c1ccccc1)c1ccccc1)C1CCCO1` (centres undefined) gave PolyA inh inactive, AHR activator inactive, HIF activator 131, Platelet DG rel inactive and pCIP destab inactive.
For CCc1cc2c(Nc3ccc(O)cc3)nc(C)nc2s1 the results were PolyA inh inactive, AHR activator 79.0, HIF activator inactive, Platelet DG rel inactive and pCIP destab inactive.
Screening CC(=O)COc1cccc2ccc(/C=C/c3ccc(Br)s3)nc12 returned PolyA inh inactive, AHR activator 72, HIF activator inactive, Platelet DG rel inactive and pCIP destab inactive.
`O=C(N/N=C/c1c(O)ccc2ccccc12)c1ccc(Br)o1` gave PolyA inh inactive, AHR activator inactive, HIF activator 59, Platelet DG rel inactive and pCIP destab inactive.
CCCc1[nH]nc2c1C(c1ccoc1)C(C#N)=C(N)O2 (centres undefined) was read as PolyA inh inactive, AHR activator inactive, HIF activator 198, Platelet DG rel inactive and pCIP destab inactive.
For Cc1ccc(NC(=O)c2ccccc2F)c(NC(=O)c2ccccc2F)c1 the results were PolyA inh inactive, AHR activator 73, HIF activator inactive and Platelet DG rel inactive.
Screening Cc1ccc2cccc(NC(=S)NC(=O)c3ccccc3)c2n1 returned PolyA inh inactive, AHR activator 56, HIF activator inactive, Platelet DG rel inactive and pCIP destab inactive.
Screening Cc1ccc(NCC(=O)Nc2ccc(Br)cc2)cc1C returned PolyA inh inactive, AHR activator inactive, HIF activator inactive, Platelet DG rel inactive and pCIP destab inactive.
`CN(CCCN1CCOCC1)Cc1cn(C)nc1-c1ccccc1F` gave PolyA inh inactive, AHR activator inactive, HIF activator inactive, Platelet DG rel inactive and pCIP destab inactive.
`Cc1ccc(NC(=O)c2nsc(Cl)c2Cl)cc1` gave PolyA inh inactive, AHR activator 69, HIF activator inactive, Platelet DG rel inactive and pCIP destab inactive.
Screening COc1ccc(S(=O)(=O)N2CCOC2CNC(=O)C(=O)NCc2ccc(F)cc2)cc1OC (centres undefined) returned PolyA inh inactive, AHR activator inactive, HIF activator inactive, Platelet DG rel inactive and pCIP destab inactive.
Screening COc1ccc(C(=O)/C=C/Nc2cccc(O)c2)cc1 returned PolyA inh inactive, AHR activator inactive, HIF activator inactive, Platelet DG rel 55 and pCIP destab inactive.
`CC(C)c1ccc2c(c1)C1Cc3ccccc3C1N2` (centres undefined) gave PolyA inh inactive, AHR activator 51, HIF activator inactive, Platelet DG rel inactive and pCIP destab inactive.
`Cc1ccc(C(CC(=O)O)C2CCOC(C)(C)C2)cc1` (centres undefined) gave PolyA inh inactive, AHR activator inactive, HIF activator 41.7, Platelet DG rel inactive and pCIP destab inactive.
